# Laboratory results as given in PubChem BioAssay AID694 (Emory University Molecular Libraries Screening Center, 2007).
# Hit rate of the full screen: of about 1,300 compounds, about 25 (2%) were called active. How the calls were made is not given here. For the sample, actives were picked, then their nearest neighbours and some compounds at random.
# Biological target: Estrogen receptor (Homo sapiens) (UniProt P03372)
# Experiment: blockers of coactivator recruitment to ERα – biochemical, LOPAC library, TR-FRET, primary screen (AID 694);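 further: receptor was agonist-bound with estradiol present during the assay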
# Details: TR-FRET ERalpha-coactivator peptide binding, stronger effect = higher value
# Chain of Estrogen receptor (Homo sapiens) (P03372 whole entry, looked up): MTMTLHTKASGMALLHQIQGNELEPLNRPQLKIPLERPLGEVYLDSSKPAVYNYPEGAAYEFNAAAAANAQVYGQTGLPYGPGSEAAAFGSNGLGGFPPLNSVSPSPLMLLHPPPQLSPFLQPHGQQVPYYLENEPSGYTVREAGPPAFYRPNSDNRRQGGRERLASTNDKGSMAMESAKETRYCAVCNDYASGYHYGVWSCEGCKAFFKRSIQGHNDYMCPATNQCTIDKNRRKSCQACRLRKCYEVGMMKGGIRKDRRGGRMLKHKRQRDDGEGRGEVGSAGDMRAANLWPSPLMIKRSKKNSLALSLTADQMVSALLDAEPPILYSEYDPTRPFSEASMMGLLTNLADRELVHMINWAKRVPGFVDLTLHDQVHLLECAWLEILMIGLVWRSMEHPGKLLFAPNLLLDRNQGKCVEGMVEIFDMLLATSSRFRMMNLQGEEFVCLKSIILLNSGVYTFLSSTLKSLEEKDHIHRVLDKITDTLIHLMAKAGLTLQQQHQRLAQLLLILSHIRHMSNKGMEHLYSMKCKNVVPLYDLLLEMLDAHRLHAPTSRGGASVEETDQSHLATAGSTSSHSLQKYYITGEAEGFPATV
Structure (SMILES),inhibition (at 45 µM),"inhibition (inhibition, at 15 µM)"
O=C(O)[C@@H]1CCN1,-15.6% (inactive),-3.72%
Fc1ccc(C(OCCN2CCN(CCCc3ccccc3)CC2)c2ccc(F)cc2)cc1,-7.86% (inactive),-2.51%
N[C@@H](CCl)C(=O)O,-9.05% (inactive),-4.18%
C=CCN1CCC2(C)c3cc(O)ccc3CC1C2C (stereo not given),-11.9% (inactive),-3.04%
CC[C@@H](CO)NC(=O)[C@@H]1C=C2c3cccc4[nH]cc(c34)C[C@H]2N(C)C1,6.08% (inactive),0.61%
NC(Cc1cc(O)c(O)cc1O)C(=O)O (stereo not given),100% [fluorescence artefact?] (active),100%
CO[C@H]1CC=C2CCN3CCC4=C(CC(=O)OC4)[C@]23C1,-3.26% (inactive),3.57%
Cc1o[nH]c(=O)c1CC(N)C(=O)O (stereo not given),-4.5% (inactive),-1.59%
c1ccc2c(N3CCNCC3)cccc2c1,-1.45% (inactive),2.78%
N[C@@H](Cn1cc(I)c(=O)[nH]c1=O)C(=O)O,0.52% (inactive),3.65%
CCCN(CCC)C1CCc2ccc(O)cc2C1 (stereo not given),-3.18% (inactive),3.52%
CN(N=O)c1ccc(O)c(O)c1,99.9% [fluorescence artefact?] (active),100%
Clc1ccc(C(c2ccc(Cl)cc2)n2cc[n+](CC(OCc3ccc(Cl)cc3Cl)c3ccc(Cl)cc3Cl)c2)cc1 (stereo not given),59.5% [fluorescence artefact?] (active),52.6%
COC(=O)c1cc2c(cn1)[nH]c1ccccc12,-2.45% (inactive),2.65%
CN(N=O)c1cc(O)ccc1O,98.6% [fluorescence artefact?] (active),95.4%
O=[N+]([O-])c1ccc(O[C@@H]2O[C@H](CO)[C@@H](O)[C@H](O)[C@H]2F)c([N+](=O)[O-])c1,-0.11% (inactive),6.88%
CCCN(CCC)[C@@H]1CCc2ccc(O)cc2C1,-8.07% (inactive),3.7%
CN1C[C@@H](CS(=O)(=O)N(C)C)C[C@@H]2c3cccc4c3c(cn4C)C[C@H]21,-2.14% (inactive),-2.21%
C[C@@H]1O[C@H](C[N+](C)(C)C)CS1,-6.11% (inactive),5.81%
CCCN(CCC)CCc1ccc(O)c(O)c1,-9.9% (inactive),5.4%
